This is part of a sample that, as a whole, favours compounds with a hit. Of some 83,000 tested, about 20% had one in any assay.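 Single-concentration screen, 48 h exposure, 96-well plates. Endpoint: percent growth. Below 10 = active.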 Unmarked numbers belong to inactive results. Active and inactive are the calls of the source.

Holding throughout (assay): NCI-60 one-dose screen, 48 h (100 = growth as untreated, 0 = no growth, -100 = all killed)
For one experiment, the system named is NCI-H23 lung. The following applies: 10 µM unless noted.
For a further experiment, the system named is NCI-H226 lung. The following applies: 10 µM unless noted.
The test system of another experiment is NCI-H322M lung. The following applies: 10 µM unless noted.
Another experiment has as its system HOP-62 NSCLC. The following applies: 10 µM unless noted.
In a further experiment the test system is NCI-H460 lung. The following applies: 10 µM unless noted.
For another experiment, the system named is 786-0 renal. The following applies: 10 µM unless noted.
The next experiment deals with COLO 205 colon. Conditions: 10 µM unless noted.
The test system of the next experiment is DU-145 prostate. The following applies: 10 µM unless noted.
The subject of another experiment is K-562 leukemia. Conditions: 10 µM unless noted.
The test system of a further experiment is MALME-3M melanoma. The following applies: 10 µM unless noted.
Another experiment has as its system MDA-MB-231 breast. Conditions: 10 µM unless noted.
In the next experiment the test system is RXF 393 renal. The following applies: 10 µM unless noted.
In another experiment the test system is SF-268 CNS. Conditions: 10 µM unless noted.
The subject of the next experiment is SF-295 CNS. The following applies: 10 µM unless noted.
The next experiment relates to SF-539 CNS. Conditions: 10 µM unless noted.
For another experiment, the system named is UACC-257 melanoma. The following applies: 10 µM.
The test system of a further experiment is M14 melanoma. The following applies: 10 µM unless noted.
In a further experiment the test system is NCI-H522 lung. Conditions: 10 µM unless noted.
The subject of another experiment is A549/ATCC NSCLC. The following applies: 10 µM unless noted.

As for `O=[N+]([O-])c1ccc(-c2nnc(SCc3ccc(O)c4ncccc34)o2)cc1`, the growth in the experiment with NCI-H23 lung was 21.5%; in the experiment on NCI-H226 lung, 36.2%; in the experiment on NCI-H322M lung, 40.7%; in the experiment with HOP-62 NSCLC it was 21.5%; in the experiment with NCI-H460 lung, 8.58% (active); in the experiment on 786-0 renal it was 33%. Also, the growth in the experiment on COLO 205 colon is 49.9%; with DU-145 prostate, 29.5%; in the experiment with K-562 leukemia it was 17.6%; in the experiment on MALME-3M melanoma, 21.5%; in the experiment on MDA-MB-231 breast, 38.1%; in the experiment with RXF 393 renal it was 14.8%. Besides, the growth with SF-268 CNS is 27.7%; in the experiment on SF-295 CNS, 9.85% (active); with SF-539 CNS, 23.5%; in the experiment on UACC-257 melanoma it was 18.6%; in the experiment with M14 melanoma it was 27.4%.
Turning to `CCCCCCNC(=O)Oc1ccc(/C(=C(/C)c2ccc(Cl)cc2)c2ccc(OCCN3CCCC3)cc2)cc1`, the growth with NCI-H23 lung is 48.3%; in the experiment with NCI-H226 lung, 83.1%; in the experiment on NCI-H322M lung it was 69.2%; with HOP-62 NSCLC, 65%; with NCI-H460 lung, -57% (active); in the experiment with NCI-H522 lung it was 65.3%. Further, the growth is -28.8% (active) in the experiment on 786-0 renal; -36.4% (active) in the experiment on COLO 205 colon; 69.2% with DU-145 prostate; 6.52% (active) in the experiment on K-562 leukemia; -70.8% (active) in the experiment with MALME-3M melanoma; 30.6% with MDA-MB-231 breast. Also, the growth in the experiment on RXF 393 renal was 9.25% (active); with SF-268 CNS it was 61.9%; with SF-295 CNS it was -32.7% (active); with SF-539 CNS, -24.4% (active); in the experiment with UACC-257 melanoma, -16.5% (active); with M14 melanoma, -54.3% (active).
Regarding `Fc1ccccc1/C=C(/C1=NCCN1)n1cnc2ccccc21`, the growth is 96% with NCI-H23 lung; 83.2% in the experiment with NCI-H226 lung; 90% in the experiment with NCI-H322M lung; 106% with HOP-62 NSCLC; 104% in the experiment with NCI-H460 lung; 94.3% in the experiment on NCI-H522 lung. Further, the growth in the experiment on A549/ATCC NSCLC is 107%; in the experiment on 786-0 renal it was 99%; in the experiment on COLO 205 colon, 123%; with DU-145 prostate it was 97.2%; in the experiment with K-562 leukemia it was 94.1%; in the experiment on MALME-3M melanoma, 91%. In addition, the growth with MDA-MB-231 breast is 93.4%; with RXF 393 renal, 84.1%; with SF-268 CNS, 90.9%; in the experiment on SF-295 CNS, 100%; with SF-539 CNS it was 95.6%; with UACC-257 melanoma, 96.9%. Moreover, the growth with M14 melanoma is 95.1%.
As for `Cc1nn(-c2ccccc2)c2nc(CCl)[nH]c(=O)c12`, the growth in the experiment with NCI-H23 lung was 98.8%; in the experiment with NCI-H226 lung, 111%; with NCI-H322M lung it was 103%; in the experiment on HOP-62 NSCLC, 98.3%; in the experiment on NCI-H460 lung, 102%; in the experiment with NCI-H522 lung, 89.8%. Also, the growth with A549/ATCC NSCLC was 97.7%; in the experiment on 786-0 renal, 4.55% (active); in the experiment on COLO 205 colon, 110%; in the experiment with DU-145 prostate it was 83.6%; in the experiment with K-562 leukemia, 19.2%; in the experiment on MALME-3M melanoma it was 103%. The growth is 88.4% in the experiment with MDA-MB-231 breast; 99.2% in the experiment with RXF 393 renal; 106% in the experiment on SF-268 CNS; 109% in the experiment with SF-295 CNS; 36.9% in the experiment on SF-539 CNS; 97.9% with UACC-257 melanoma. The growth with M14 melanoma is 99%.
As for `C=C1C(=O)O[C@@H]2/C=C(/C)C3=CC(=O)[C@@](C)(C[C@H](OC(=O)/C(C)=C\C)[C@@H]12)O3`, the growth is 6.39% (active) in the experiment with NCI-H23 lung; 34.5% in the experiment on NCI-H226 lung; 89.1% in the experiment on NCI-H322M lung; 82.4% in the experiment with HOP-62 NSCLC; 27.2% with NCI-H460 lung; -82.3% (active) with NCI-H522 lung. In addition, the growth was 72.6% with A549/ATCC NSCLC; -56.5% (active) with 786-0 renal; -52.1% (active) with COLO 205 colon; 8.26% (active) in the experiment with DU-145 prostate; -22.9% (active) with MALME-3M melanoma; -16.8% (active) in the experiment with MDA-MB-231 breast. Moreover, the growth in the experiment with RXF 393 renal was -65% (active); with SF-268 CNS, 30.2%; in the experiment on SF-295 CNS, 55.9%; with SF-539 CNS, -19.4% (active); with UACC-257 melanoma, -36.2% (active); in the experiment with M14 melanoma it was -27.6% (active).
For the molecule `O=C(NCCCCCCNC(=O)c1c2c(nc3ccccc13)-c1cccnc1SC2)c1c2c(nc3ccccc13)-c1cccnc1SC2`, the growth in the experiment with NCI-H23 lung is 63.1%; in the experiment with NCI-H226 lung, 82.6%; in the experiment on NCI-H322M lung, 71.9%; with HOP-62 NSCLC, 43.9%; in the experiment on NCI-H460 lung, 75%; in the experiment with NCI-H522 lung, 95.7%. Also, the growth in the experiment on A549/ATCC NSCLC is 70.6%; in the experiment with 786-0 renal, 76.5%; in the experiment on COLO 205 colon it was 28.8%; in the experiment with DU-145 prostate, 104%; in the experiment on K-562 leukemia, 73.4%; in the experiment with MALME-3M melanoma, -16.5% (active). The growth in the experiment on MDA-MB-231 breast was 59.3%; with RXF 393 renal, 73.4%; in the experiment on SF-268 CNS it was 77.7%; with SF-295 CNS, 94.7%; in the experiment on SF-539 CNS, 86.8%; in the experiment with UACC-257 melanoma, 17.1%. The growth with M14 melanoma was 30.8%.
As for `CC(C)(C)OC(=O)N1CCN(S(=O)(=O)/N=C2\NC(=O)NC2=C(Cl)Cl)CC1`, the growth in the experiment on NCI-H23 lung is 91.8%; with NCI-H226 lung it was 105%; in the experiment on NCI-H322M lung, 98.9%; in the experiment on HOP-62 NSCLC, 105%; in the experiment on NCI-H460 lung, 101%; in the experiment with NCI-H522 lung it was -52.4% (active). The growth with A549/ATCC NSCLC was 103%; with 786-0 renal it was 101%; with COLO 205 colon, 86.3%; in the experiment with DU-145 prostate, 101%; with K-562 leukemia, 12.6%; in the experiment with MALME-3M melanoma, 80.7%. The growth in the experiment with MDA-MB-231 breast is 80.7%; in the experiment with RXF 393 renal, 70.8%; in the experiment on SF-268 CNS, 97%; with SF-295 CNS it was 102%; with SF-539 CNS it was 99.1%; with UACC-257 melanoma, 96.1%. For the same molecule, in the experiment on M14 melanoma, the growth is 103%.
